# Assay results taken from PubChem BioAssay.
# Assay: probe aEGFR binding to arrayed compounds – biochemical, biotinylated probe, 635/667 nm fluorescence, primary screen (AID 1097);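 note: probe is a biotinylated anti-EGFR antibody binding compounds printed on slides; score combines fluorescence near 667 nm and signal to noise of each spot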
# Details: small-molecule microarray, higher = more signal
row,SMILES,composite z-score
1,COc1ccc(C(=O)Nc2ccc(CN3C(=O)[C@]4(O[C@H](CC(=O)N5CCC[C@H]5CO)[C@@H]([Si](C)(C)c5ccc(OC)cc5)[C@@H]4C)c4ccccc43)cc2)cc1,-0.12
2,C=C(CCCC)C(=O)CC[C@H](OC(=O)c1cccnc1)c1ccc(OCCO)cc1,0.0089
3,COC(=O)c1c(CC[C@@H](CO)NC(=O)NCCc2c[nH]c3ccccc23)oc(C(=O)Cc2ccccc2)c1C(=O)OC,-0.126
4,COC(=O)C(CC#Cc1ccc2c(c1)[C@]1(C(=O)N2)[C@H](c2ccccc2OCCO)N2[C@H](c3ccccc3)[C@H](c3ccccc3)OC(=O)[C@H]2[C@@H]1C(=O)O)C(=O)OC,-0.0032
5,CN(C)CCCC[C@@H]1NC(=O)[C@H]2C[C@@H](C(=O)NCCCCCN)[C@@H](c3cccc(OCCO)c3)N2C1=O,0.374
